Results on ten compounds are retold here after PubChem BioAssay (EPA / NIEHS).

One may read the AC50 as the concentration giving half of the maximal activity seen.

Read-out in assay [1]: Collagen III, COL3A1 (gene 1281)
Kind of assay: BSK_MyoF_CollagenIII: BioMAP Diversity Plus: MyoF Assay for Collagen III Biomarker Activity (AID 2284239). The settings on record: primary human lung fibroblasts. The essentials: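 Lung fibroblast culture; 24 h compound exposure; collagen III by ELISA; gain-of-signal fit vs DMSO baseline.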

Read-out in assay [2]: Interleukin 17F (IL17F), IL17F (gene 112744)
Kind of assay: BSK_BT_xIL17F: BioMAP Diversity Plus: BT Assay for Interleukin 17F (IL17F) Biomarker Activity (AID 2284243). The settings on record: primary human B cells with PBMC. In short, it runs like this: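 Secreted IL-17F, read on LumineX xMAP beads, was taken as the endpoint. Cultures combined human B cells and peripheral blood mononuclear cells, sampled 24 hours after dosing, with DMSO serving as negative control.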

Read-out in assay [3]: Actin alpha 1 (ACTA1), ACTA1 (gene 58)
Kind of assay: BSK_MyoF_ACTA1: BioMAP Diversity Plus: MyoF Assay for Actin alpha 1 (ACTA1) Biomarker Activity (AID 2284244). The settings on record: primary human lung fibroblasts. In short, it runs like this:
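alpha-SMA levels read by ELISA against DMSO baseline, 24 h post-dose, in primary human lung fibroblasts. Parallel cultures stained with 0.1% SRB after 10% TCA fixation (560 nm) to flag overt cytotoxicity.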

Read-out in assay [4]: Interleukin 2 (IL2), IL2 (gene 3558)
The assay can be described thus: BSK_BT_xIL2: BioMAP Diversity Plus: BT Assay for Interleukin 2 (IL2) Biomarker Activity (AID 2284245). Particulars: primary human B cells with PBMC. The essentials:
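Secreted IL-2 was read by Luminex xMAP from B cells co-cultured with PBMC (human primary) 24 h post-dosing; activity was analysed as gain of signal relative to DMSO vehicle.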

Read-out in assay [5]: Basic fibroblast growth factor (bFGF), FGF2 (gene 2247)
The assay can be described thus: BSK_MyoF_bFGF: BioMAP Diversity Plus: MyoF Assay for Basic fibroblast growth factor (bFGF) Biomarker Activity (AID 2284246). The settings on record: primary human lung fibroblasts. The essentials:
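bFGF was measured by ELISA in primary human lung fibroblasts 24 h after chemical addition. Signal was analysed as positive-direction change relative to DMSO baseline.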

Read-out in assay [6]: Collagen IV, COL4A1 (gene 1282)
Kind of assay: BSK_MyoF_CollagenIV: BioMAP Diversity Plus: MyoF Assay for Collagen IV Biomarker Activity (AID 2284247). Particulars: primary human lung fibroblasts. In short, it runs like this: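 Collagen IV quantified by ELISA in human lung fibroblast cultures 24 h after chemical treatment, with DMSO as baseline. Parallel SRB staining (0.1% SRB after TCA fixation, 560 nm) flags overt cytotoxicity.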

Read-out in assay [7]: Monokine induced gamma interferon (MIG), CXCL9 (gene 4283)
The assay can be described thus: BSK_KF3CT_MIG: BioMAP Diversity Plus: KF3CT Assay for Monokine induced gamma interferon (MIG) Biomarker Activity (AID 2284248). The settings on record: primary human keratinocytes with fibroblasts. In short, it runs like this: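 ELISA read-out of MIG after 24 h chemical exposure of human skin primary co-culture (keratinocytes, foreskin fibroblasts). Gain of signal relative to DMSO negative control was analysed.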

Read-out in assay [8]: Interferon-inducible T-cell alpha chemoattractant (ITAC), CXCL11 (gene 6373)
Kind of assay: BSK_hDFCGF_ITAC: BioMAP Diversity Plus: hDFCGF Assay for Interferon-inducible T-cell alpha chemoattractant (ITAC) Biomarker Activity (AID 2284251). Particulars: primary human foreskin fibroblasts. The essentials:
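I-TAC levels were read by ELISA on human dermal foreskin fibroblast primary cultures 24 h after dosing, analysed against DMSO in the positive direction. Cytotoxicity was assessed alongside by sulforhodamine B total-protein staining.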

Read-out in assay [9]: Plasminogen activator inhibitor-1 (PAI1), SERPINE1 (gene 5054)
The assay can be described thus: BSK_KF3CT_PAI1: BioMAP Diversity Plus: KF3CT Assay for Plasminogen activator inhibitor-1 (PAI1) Biomarker Activity (AID 2284252). The settings on record: primary human keratinocytes with fibroblasts. The essentials:
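PAI-1 levels quantified by ELISA after 24 h compound exposure of primary human skin keratinocytes co-cultured with fibroblasts. Activity is the gain relative to DMSO; cytotoxicity tracked in parallel cultures via SRB staining.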

Read-out in assay [10]: Monocyte Chemoattractant Protein-1 (MCP1), CCL2 (gene 6347)
The assay can be described thus: BSK_IMphg_MCP1: BioMAP Diversity Plus: IMphg Assay for Monocyte Chemoattractant Protein-1 (MCP1) Biomarker Activity (AID 2284253). Particulars: primary human endothelial cells with macrophages. In short, it runs like this: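 ELISA readout of MCP-1 at 24 hours in IMphg co-cultures of venular endothelial cells and macrophages, normalised to DMSO; parallel cultures stained with sulforhodamine B for overt cytotoxicity.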

Read-out in assay [11]: Interleukin-8 (IL8), CXCL8 (gene 3576)
The assay can be described thus: BSK_KF3CT_IL8: BioMAP Diversity Plus: KF3CT Assay for Interleukin-8 (IL8) Biomarker Activity (AID 2284254). The settings on record: primary human keratinocytes with fibroblasts. In short, it runs like this: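 IL-8 read-out: ELISA, 24 h post-dose, human skin primary co-culture (keratinocytes + foreskin fibroblasts). DMSO = baseline; positive-direction fit.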

Read-out in assay [12]: Collagen I, COL1A1 (gene 1277)
The assay can be described thus: BSK_hDFCGF_CollagenI: BioMAP Diversity Plus: hDFCGF Assay for Collagen I Biomarker Activity (AID 2284250). The settings on record: primary human foreskin fibroblasts. In short, it runs like this:
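Collagen I quantified by ELISA 24 h after chemical dosing of human dermal fibroblast primary cells, with parallel SRB staining (0.1%, TCA-fixed, 560 nm) for overt cytotoxicity.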

Values joined by “and” are separate entries in the source; they are usually repeats but may differ in a detail not shown here. Equal entries are not always repeated. Where a structure was tested more than once in an assay, its records may differ in their call. Active and inactive are the calls of the source. Rule for the calls: active = hit-call score of the fitted dose curve at least 0.9, where 1 is the maximum; inactive = score below 0.9.

Turning to `FC(F)(Br)C(F)(F)C(F)(F)C(F)(F)C(F)(F)C(F)(F)Br`, the outcome in [1], in assay [2], in [3], in assay [4], in [5] and in assay [6] was inactive. In addition, the result in assay [7], in assay [8], in [9], in assay [10] and in assay [11] was inactive. The AC50 in assay [11] was 30 µM (active).
Regarding `O=C(O)C(F)(F)C(F)(F)C(F)F`, the result in [1], in assay [2], in [3], in [4], in [5] and in assay [6] was inactive. Further, the result in [7], in assay [8], in [9], in assay [10] and in [11] was inactive.
For the compound `CO[Si](OC)(c1ccccc1)c1ccccc1`, the figures for the AC50 in [1] and in assay [3] were 31.6 µM (active) and 30.8 µM (active), respectively. The result in [2], in assay [4], in [5] and in [6] was inactive.
For the compound `O=C(O)C=C(C(F)(F)F)C(F)(F)F`, the result in assay [1], in assay [3], in assay [5], in assay [6], in [7] and in [8] was inactive. Also, the outcome in assay [9], in assay [10] and in [11] was inactive. Moreover, the AC50 in assay [2] is 10.4 µM (active) and 8.84 µM (active); in assay [4] it was 10.1 µM (active) and 5.58 µM (active); in [10], 42.6 µM (active).
Regarding `NC(=O)C(F)(F)C(F)(F)C(F)(F)C(F)(F)F`, the outcome in [1], in assay [2], in assay [3], in assay [4], in assay [5] and in assay [6] was inactive. In addition, the outcome in assay [7], in assay [12], in assay [8], in [9], in [10] and in assay [11] was inactive.
Consider `C#C[C@]1(O)CC[C@H]2[C@@H]3CCc4cc(OC)ccc4[C@H]3CC[C@@]21C`, for which the outcome in assay [1], in [3], in [4], in [5] and in assay [6] was inactive. Moreover, the AC50 in assay [2] was 20 µM (active).
With `C=CC(F)(F)C(F)(F)C(F)(F)C(F)(F)C(F)(F)C(F)(F)C(F)(F)C(F)(F)C=C`, the result in assay [1], in assay [2], in assay [3], in assay [4], in assay [5] and in assay [6] was inactive. Further, the result in [7], in assay [8], in [9], in assay [10] and in [11] was inactive.
For `CCc1ccc(C(c2ccc(CC)cc2)C(Cl)Cl)cc1`, the AC50 was 8.17 µM (active) in [1]; 29.7 µM (active) in [2]; 7.07 µM (active) in assay [3]; 30.3 µM (active) in assay [4]; 28.9 µM (active) in [5]. The outcome in [6] was inactive.
Turning to `CCCCCCC(C)OC(=O)CCCCC(=O)OC(C)CCCCCC` (stereo not drawn), the outcome in assay [1], in [2], in [3], in [4], in assay [5] and in assay [6] was inactive.
With `CCCCCCCCCCCCCCCC[N+](C)(C)Cc1ccccc1`, the AC50 in assay [1] was 1.73 µM (active); in [2], 2.96 µM (active); in [3] it was 1.36 µM (active); in assay [4] it was 2.01 µM (active); in [5] it was 2.02 µM (active); in [6] it was 3.21 µM (active).
